# Measured values taken from PubChem BioAssay (NCI).
# The panel holds about 83,000 compounds, 20% with a hit somewhere; the sample as a whole holds those more often.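 Plates (96-well) were seeded with cells, treated with compound at one concentration, and incubated for 48 hours before percent growth was determined.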 Unmarked numbers belong to inactive results. Calls of active or inactive are those of the source. The calls were made as follows: active = growth percent below 10; inactive = the rest.
# What was measured:
# Test in all cases: NCI-60 one-dose screen, 48 h (100 = growth as untreated, 0 = no growth, -100 = all killed)
# NCI-H23 lung = conditions: 10 µM unless noted
# NCI-H226 lung = conditions: 10 µM unless noted
# NCI-H322M lung = conditions: 10 µM unless noted
# NCI-H460 lung = conditions: 10 µM unless noted
# 786-0 renal = conditions: 10 µM unless noted
# COLO 205 colon = conditions: 10 µM unless noted
# HOP-92 NSCLC = conditions: 10 µM
# NCI-H522 lung = conditions: 10 µM
# A549/ATCC NSCLC = conditions: 10 µM unless noted
SMILES,growth (NCI-H23 lung),growth (NCI-H226 lung) [%],growth (NCI-H322M lung),growth (NCI-H460 lung),growth (786-0 renal),growth (COLO 205 colon),growth (HOP-92 NSCLC) [%],growth (NCI-H522 lung) [%],growth (A549/ATCC NSCLC)
CCN(CC)CCOC(=O)c1cccnc1,95.8%,90.3,100%,101%,99.8%,119%,–,–,–
CCCCCCCCCCN1CC2CCCCC2C1 (centres undefined),82.2%,76,99.7%,–,86.6%,61%,56.4,67.1,97.3%
C=C[C@]1(C)C=C2C(=O)[C@@]3(O)OC[C@@]4(CCCC(C)(C)C43O)C2(O)C(O)C1 (some centres undefined),80.1%,81.4,108%,82.5%,38.2%,9.48% (active),–,–,76.4%
CC(=O)O.[In],103%,101,97.6%,111%,101%,112%,–,–,99.6%
CC(=O)/C(=C\c1c(-c2ccccc2)[nH]c2ccccc12)S(=O)(=O)c1ccccc1,-19.8% (active),23.2,43.1%,2.86% (active),9.85% (active),12%,–,–,19.6%
CC(=O)N(N=O)c1ccc([N+](=O)[O-])cc1Cl,34%,68.3,74.3%,–,74.1%,97.6%,31.6,–,61.7%
COc1cc(-c2nn(-c3ccc(NC(=O)c4cc(Cl)cc(Cl)c4)cc3)cc2-c2ccncc2)ccc1Cl,88%,107,104%,54.8%,16.7%,101%,–,–,73%
CCC(C)(C)c1ccc(OCCCCCCN2CCN(c3ccc(C)c(Cl)c3)CC2)cc1,62.3%,73.7,88.3%,–,95.7%,91.4%,82.6,84.6,97%
Cc1cc2cn3c4ccc(O)cc4[nH]c(=O)c3c2cc1C,25.3%,54.3,-8.89% (active),-81.9% (active),19.1%,-63.3% (active),–,–,3.2% (active)
COc1ccc(/C(=C(\c2ccccc2)[N+](=O)[O-])c2ccc(OCCN3CCCC3)cc2)cc1,74.9%,72.8,87.2%,–,15.2%,8.89% (active),59.5,83.7,78.4%
O=C(Nc1ccc(-n2cc(-c3ccncc3)c(-c3ccc(Cl)c(O)c3)n2)cc1)c1cc(C(F)(F)F)cc(C(F)(F)F)c1,63.8%,94.3,116%,36.7%,38.4%,70.1%,–,–,52.2%
